Measured values: PubChem BioAssay AID1259418 (Broad Institute, 2018)
In all, about 3,400 compounds went through this assay and about 840 (25%) were called active. Not shown: some 11% with an inconclusive outcome. These entries were drawn from the full list. Potency and affinity values are given separately. A number with no mark means an inactive call.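 How the source made its calls: active means fitted half-maximal concentration of signal decrease at or below twice the sample's top tested concentration; inconclusive means flat curve between -70 and -30 percent, or poor fit; inactive means flat within 30 percent, signal rise, or potency above limit.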

experiment: T. gondii growth inhibition with IFN-gamma, dose response, cell-based, ME49Luc, HeLa, luciferase, 72 h (AID 1259418); settings: T. gondii ME49Luc in IFN-y HeLa, stronger effect = lower value, -100% = high-dose IFN-γ control wells; at 19.5 µM unless noted

Row | Compound | max activity
1 | CN1C(=O)CCc2cc(NC(=O)C3CCC3)ccc21 | 8.04%
2 | CN1C(=O)CCc2cc(NC(=O)C3CCCCC3)ccc21 | 40.8%
3 | COc1ccc(-c2nc(Nc3cc(OC)c(OC)c(OC)c3)c3ccccc3n2)cc1 | -9.87% [at 0.16 µM]
4 | O=C(CCC1N=C2c3ccccc3N=C(SCc3cc(=O)n4cc(Cl)ccc4n3)N2C1=O)NCc1ccc2c(c1)OCO2 (stereo not given) | -18.4% [at 10 µM]
5 | CCCCN(C)C(=O)Cn1c(=O)c(S(=O)(=O)c2ccccc2)cc2cc(C)ccc21 | -7.02% [at 0.35 µM]
6 | COc1ccc(C(=O)N2CCC3(CC2)Nc2ccc(C)c(C)c2-n2cccc23)cc1 | 7.01% [at 0.68 µM]
7 | CCS(=O)(=O)N1CCC(C(=O)NCCc2csc(-c3ccccc3)n2)CC1 | -17%
8 | Cc1ccc(S(=O)(=O)N2CCC(C(=O)NCCc3csc(-c4ccccc4)n3)CC2)c(C)c1 | 19.2% [at 0.35 µM]
9 | Cc1ccc(S(=O)(=O)N2CCC(C(=O)NCCc3csc(-c4ccccc4)n3)CC2)cc1C | 12.1% [at 1.35 µM]
10 | O=C(NCCc1csc(-c2ccccc2)n1)C1CCN(S(=O)(=O)c2ccccc2F)CC1 | 8.96% [at 0.16 µM]
11 | COc1ccc(-c2nc3c(s2)CN(C(=O)Nc2ccccc2C(F)(F)F)CC3)cc1 | 102%
12 | Cc1nc(Nc2ccc(F)cn2)sc1C(=O)N1CCC(C(N)=O)(N2CCCCC2)CC1 | 6.22%
13 | COc1ccccc1NC(=O)Nc1ccc(-c2nc(-c3cccc(Br)c3)co2)cc1 | 8.23%
14 | Cc1ccc2c(c1)cc(S(=O)(=O)c1ccccc1)c(=O)n2CC(=O)NCCC(C)C | -4.39% [at 5 µM]
15 | COc1ccc(-c2nc(N3CCN(c4cccc(Cl)c4)CC3)c3ccccc3n2)cc1 | -7.34% [at 10 µM]
16 | COC(=O)c1ccccc1NC(=O)N1CCN(Cc2nc(-c3cccc(Cl)c3)oc2C)CC1 | 3.54% [at 2.6 µM]
17 | COc1ccccc1NC(=O)CN1CCC2(CC1)N=C(c1ccc(Cl)cc1)C(=O)N2 | -13.9% [at 1.35 µM]
18 | Cc1ccc(C)c(-c2coc(-c3ccc(NC(=O)CC(C)C)cc3)n2)c1 | -23% [at 10 µM]
19 | COc1ccc(-c2nc(CSc3nc4c(c(=O)[nH]3)CN(Cc3ccccc3)CC4)c(C)o2)cc1 | 9.43% [at 1.35 µM]
20 | Cn1cnc2c1C(C(=O)O)CN(C(=O)c1ccsc1)C2 (stereo not given) | 44.9%
